# Measurements: PubChem BioAssay AID743279 (National Center for Advancing Translational Sciences (NCATS), 2014)
# About 17,000 (4.7%) of roughly 360,000 compounds were called active. Not shown: some 5% with an inconclusive outcome. Many of the other results were omitted from the sample, so actives are more common in it than they were. Unmarked numbers belong to inactive results. Rule as the data show it: active = activity change below about -50%; inconclusive = mostly about -30% to -49%; inactive = weaker than that.
# Assay: qHTS for Inhibitors of Inflammasome Signaling: IL-1-beta AlphaLISA Primary Screen
# Conditions: THP-1 LPS/ATP IL-1B secretion, 16 h; at 57.5 µM, stronger effect = lower value
# How it was run: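 Secreted IL-1B measured by AlphaLISA bead assay after 16 h compound exposure of THP-1 cells; compounds (final up to 57.5 uM) added 1 h before LPS (250 ng/mL) and ATP (1.25 mM) stimulation; lower signal means less secretion.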
# % is scaled to controls: 0 for no effect and ±100 for the full control effect.
row,Compound,activity change
1,Cc1cc(C)n2c(Nc3c(C)cccc3C)c(CCc3ccccc3)nc2n1,0%
2,COc1ccc(CN2CCC(C)(Oc3cccc(F)c3)C2)c2ccccc12 (stereo unspecified),6.61%
3,O=C1NC(=O)C(CCc2ccccc2)(c2ccccc2)N1 (stereo unspecified),-4.4%
4,CCc1nc2ccc(C(=O)NCCNC(C)=O)cn2c1N(CC)Cc1cccc(Br)c1,27.3%
5,COCCNC(=S)N/N=C/c1c(C)[nH]c2ccccc12,-69.7% (active)
6,COC(=O)[C@@]1(Cc2ccc(F)cc2)[C@H]2c3cc(C(=O)N4CCCC4)n(C[C@H](O)CO)c3C[C@H]2CN1C(=O)c1ccccc1,-0.432%
7,CCOc1ccc(NS(=O)(=O)c2ccc(C(=O)NCC3CCCO3)cc2)cc1 (stereo unspecified),8.79%
8,CCC(Oc1ccccc1)C(=O)OCC(=O)Nc1c(C)nn(-c2ccccc2)c1C (stereo unspecified),8.98%
9,Cc1ccnc(NC(=O)c2ccc(Cl)c([N+](=O)[O-])c2)c1,-78.4% (active)
10,CCC(CO)Oc1cc(NC(=O)c2cccc(F)c2)c2ncn(C(C)C)c2c1 (stereo unspecified),-4.82%
11,CO/N=C(\N)c1ccc([N+](=O)[O-])cc1,-10.8%
12,Cc1ccn2c(-c3csc(Nc4ccc(C(=O)O)cc4)n3)c(C)nc2c1,30.5%
13,COc1cc(NC(=O)NCC2CCN(Cc3ccc(C)cc3)CC2)cc(OC)c1OC,-6.99%
14,CC(C)c1cc(C(=O)N/N=C/C(Br)=C/c2ccccc2)n[nH]1,-78.1% (active)
15,COC1C(CO)OC(n2cnc3c(=S)nc(N)[nH]c32)C1O (stereo unspecified),2.88%
16,C=CCc1ccc(OCC(O)CN2CCN(Cc3ccccc3)CC2)c(OC)c1 (stereo unspecified),-7.39%
17,C/C(=N\N=C(N)N)c1ccc(Cl)cc1,-86.4% (active)
18,CC1CCN(C(=O)c2ccc(CSc3ccc(Cl)cc3)cc2)CC1,-51.2% (active)
19,Cc1ccc(Cc2c(-c3ccccc3)nc3ccc(Cl)cn23)cc1,1.06%
20,CCn1c(=O)c2ccccc2n(CC(=O)N2CCCc3ccccc32)c1=O,-0.244%
21,CC(C)CCNC(=O)c1[nH]c(C(F)(F)F)nc1-c1ccccc1,28.5%
22,Cc1ccc(-c2c(N)nc3ncccn23)cc1,7.85%
23,CC(=O)Nc1ccc(-c2cn3cccnc3n2)cc1,-2.21%

row,Compound,activity change
1,O=C(O)c1ccccc1N=N/C(=N/Nc1cc(S(=O)(=O)O)ccc1O)c1ccccc1,-57.4% (active)
2,Cc1csc(SCC(=O)Nc2ccc(C)c(S(=O)(=O)N(C)C)c2)n1,42.7%
3,Cc1cc(C(=O)O)ccc1[N+](=O)[O-],-16.6%
4,O=c1[nH]c(=S)[nH]c(O)c1/C=C1\C=Nc2ccccc21,-3.38%
5,CC(=O)Oc1ccc(N(C(C)=O)S(=O)(=O)c2ccc3ccccc3c2)cc1Br,-50% (active)
6,Nc1ccc(C(=O)Nc2ccccc2N)cc1,-21%
7,Cc1ccc(S(=O)(=O)N2CCOCC2)cc1NC(=O)COC(=O)c1cnccn1,2.75%
8,Cc1ccsc1C(=O)OCC(=O)c1cc(C)n(CC2CCCO2)c1C (stereo unspecified),33.5%
9,Cc1cc(C)c(C=NNc2nc3c([nH]2)c(=O)n(C)c(=O)n3C)c(C)c1,-9.11%
10,Cc1ccc(-c2nn(-c3ccccc3)cc2C(=O)Nc2cccc(S(=O)(=O)N3CCOCC3)c2)cc1,-2.09%
11,CCOCCCNC(=O)C(NC(=O)Cc1c[nH]c2ccccc12)c1ccc(OC)cc1 (stereo unspecified),10.6%
12,COc1cccc(/C=C/C(=O)OCC(=O)N2CCN(c3ccccc3)CC2)c1,-25.8%
13,COc1ccc2sc(-c3ccccc3OC)c(-c3ccc(OCCN4CCCC4)cc3)c2c1,-51% (active)
14,O=C(Nc1nccs1)c1cc(S(=O)(=O)N2CCOCC2)c(Cl)cc1Cl,-105% (active)
15,Cc1ccc(S(=O)(=O)C2C(=O)NC3(C)CC2c2ccccc2O3)cc1 (stereo unspecified),12.4%
16,O=C(O)Cc1ccc(NC(=O)Nc2cccc3ccccc23)cc1,11.3%
17,CCc1ccc(NC(=O)CN2CCC(C(=O)c3ccc(OC)cc3)CC2)cc1,-20.7%
18,Cn1ccc(=Nc2ccc(NC(=O)c3ccc(N=c4ccn(C)c5ccc([N+](=O)[O-])cc45)cc3)cc2)cc1,-20.4%
19,Cc1ccc(C=O)c([B-](F)(F)F)c1,5.57%
20,CC(C)c1cccc(C(C)C)c1Nc1cn[nH]c1,-1.8%
21,COc1ccc(S(=O)(=O)NC(C)C)cc1C(=O)NC1CCCCC1,2.99%
22,COC(=O)c1ccc2c(c1)S(=O)(=O)NC2C (stereo unspecified),5.94%
23,CSCCC(NC(=O)c1ccc(Cl)cc1Cl)C(=O)NNC(=O)c1csc(N2CCOCC2)n1 (stereo unspecified),-2.31%
